# Assay results taken from paper PMC5515408, “Sequence-specific DNA binding by MYC/MAX to low-affinity non-E-box motifs”.
# Over roughly 5,000 sequences, “log2 normalized fluorescence” has its median near 0.089; the highest 2% begin near 0.81. For the sample, the highest values were picked, then their nearest neighbours and some sequences at random.
# Target: MYC (p64);MAX (p21), in MYC:MAX (human;human, UniProt P01106-1;P61244-2 1-439;1-151, |)
# Experiment: protein-binding microarray (anti-MAX antibody); PBM: 15 mM Tris-HCl pH 7.5, 100 mM KCl, 0.075% NP40, 7.5 mM beta-mercaptoethanol, 375 ng/ul BSA, 8 ng/ul poly(dA-dT):(dA-dT), 550 ng complex, 60 min, room tempe; high values mean tight binding
# Conditions: protein: recombinant;recombinant; tags: 6xHis;6xHis; copies: 1;1; label: 3' end of printed strand (linker) attached to glass slide; dsDNA, one strand shown
# In short: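 Binding is reported as log2 normalized fluorescence. Recombinant His-tagged human MYC:MAX or MAX:MAX dimers expressed in E. coli (550 ng) were incubated with a custom Agilent glass array for 60 min at room temperature in Tris-KCl buffer, pH 7.5, containing NP40, BSA and poly(dA-dT) competitor. The array carried ~5000 unique 12-nt sequences, each spotted in triplicate and made double-stranded by primer extension, and bound protein was detected with anti-MAX and secondary antibodies and scanned at 543 nm.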
# Sequence of MYC (p64);MAX (p21), in MYC:MAX (P01106 16-454, chain 1 of 2): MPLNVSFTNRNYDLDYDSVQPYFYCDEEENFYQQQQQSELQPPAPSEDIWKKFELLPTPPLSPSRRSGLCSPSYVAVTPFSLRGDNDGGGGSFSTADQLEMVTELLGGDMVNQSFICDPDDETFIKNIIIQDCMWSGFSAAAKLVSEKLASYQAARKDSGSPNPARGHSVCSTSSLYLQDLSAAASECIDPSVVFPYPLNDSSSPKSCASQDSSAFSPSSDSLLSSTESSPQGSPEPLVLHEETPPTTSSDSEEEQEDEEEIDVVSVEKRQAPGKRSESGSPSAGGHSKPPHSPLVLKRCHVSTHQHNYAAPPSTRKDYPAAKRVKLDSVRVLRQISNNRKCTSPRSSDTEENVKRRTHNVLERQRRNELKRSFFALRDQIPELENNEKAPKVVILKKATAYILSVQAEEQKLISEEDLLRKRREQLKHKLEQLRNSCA
# Sequence of MYC (p64);MAX (p21), in MYC:MAX (P61244 other isoform, or with tags, fused parts or gaps |, chain 2 of 2): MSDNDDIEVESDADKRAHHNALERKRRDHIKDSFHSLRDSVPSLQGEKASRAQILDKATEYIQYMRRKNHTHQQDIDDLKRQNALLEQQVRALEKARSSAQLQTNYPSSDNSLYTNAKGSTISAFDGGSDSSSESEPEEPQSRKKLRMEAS
row,Sequence,binding signal
1,CCGGCGGACAGGTGGGATTAATAGCTAAGATTACTATATCGACG,0.375 log2 normalized fluorescence
2,CCGGCTGACACGTGCTTTTAATAGCTAAGATTACTATATCGACG,0.771 log2 normalized fluorescence
3,CCGGCTGACACGCGGTATTAATAGCTAAGATTACTATATCGACG,0.487 log2 normalized fluorescence
4,CCGGCTGCGACGTGGTATTAATAGCTAAGATTACTATATCGACG,0.41 log2 normalized fluorescence
5,CCGGCTGAATAATTGTATTAATAGCTAAGATTACTATATCGACG,-0.0392 log2 normalized fluorescence
6,CCGGCTTACACATGCTATTAATAGCTAAGATTACTATATCGACG,0.812 log2 normalized fluorescence
7,CCGGCTGACACGTGGCCTTAATAGCTAAGATTACTATATCGACG,0.897 log2 normalized fluorescence
8,CCGGCCAACACGTTGTATTAATAGCTAAGATTACTATATCGACG,0.669 log2 normalized fluorescence
9,CCGGCTGACCAAAGGTATTAATAGCTAAGATTACTATATCGACG,0.0357 log2 normalized fluorescence
10,CCGGCATGCACGTGGTATTAATAGCTAAGATTACTATATCGACG,0.877 log2 normalized fluorescence
11,CCGGCTGGAGCGTGGTATTAATAGCTAAGATTACTATATCGACG,0.418 log2 normalized fluorescence
12,CCGGCTGAGGGGGAGTATTAATAGCTAAGATTACTATATCGACG,0.823 log2 normalized fluorescence
13,CCGGCTCTTACGTGGTATTAATAGCTAAGATTACTATATCGACG,0.358 log2 normalized fluorescence
14,CCGGCTGACACGTGAATTTAATAGCTAAGATTACTATATCGACG,0.712 log2 normalized fluorescence
15,CCGGCTGACGCACTGTATTAATAGCTAAGATTACTATATCGACG,0.457 log2 normalized fluorescence
16,CCGGCGGACACGTGGAGTTAATAGCTAAGATTACTATATCGACG,0.745 log2 normalized fluorescence
17,CCGGCAGACATGTGGTGTTAATAGCTAAGATTACTATATCGACG,0.734 log2 normalized fluorescence
18,CCGGCTAGCACGTGTTTTTAATAGCTAAGATTACTATATCGACG,0.813 log2 normalized fluorescence
19,CCGGCTGGCACGTGGCATTAATAGCTAAGATTACTATATCGACG,0.721 log2 normalized fluorescence
20,CCGGCTGAAGTTGTGTATTAATAGCTAAGATTACTATATCGACG,0.0113 log2 normalized fluorescence
21,CCGGCTGAGCATGCGTATTAATAGCTAAGATTACTATATCGACG,0.461 log2 normalized fluorescence
22,CCGGCTTGCACTTGGTATTAATAGCTAAGATTACTATATCGACG,0.318 log2 normalized fluorescence
23,CCGGCTGGCACGAGGTTTTAATAGCTAAGATTACTATATCGACG,0.697 log2 normalized fluorescence
24,CCGGCCCCCACGTGGTATTAATAGCTAAGATTACTATATCGACG,0.854 log2 normalized fluorescence
25,CCGGCAGACAAGTGCTATTAATAGCTAAGATTACTATATCGACG,0.353 log2 normalized fluorescence

row,Sequence,binding signal
1,CCGGCCGACATGTAGTATTAATAGCTAAGATTACTATATCGACG,0.368 log2 normalized fluorescence
2,CCGGCGCAAACGTGGTATTAATAGCTAAGATTACTATATCGACG,0.579 log2 normalized fluorescence
3,CCGGCTGACCGTAAGTATTAATAGCTAAGATTACTATATCGACG,0.214 log2 normalized fluorescence
4,CCGGCCCACACGTGGTATTAATAGCTAAGATTACTATATCGACG,0.945 log2 normalized fluorescence
5,CCGGCTGGAACGTGGTATTAATAGCTAAGATTACTATATCGACG,0.66 log2 normalized fluorescence
6,CCGGCTGAGTATACGTATTAATAGCTAAGATTACTATATCGACG,0.0171 log2 normalized fluorescence
7,CCGGCTGAATCAATGTATTAATAGCTAAGATTACTATATCGACG,0.252 log2 normalized fluorescence
8,CCGGCTGAGCAACTGTATTAATAGCTAAGATTACTATATCGACG,0.128 log2 normalized fluorescence
9,CCGGCTGAGCACACGTATTAATAGCTAAGATTACTATATCGACG,0.338 log2 normalized fluorescence
10,CCGGCTGATGAGACGTATTAATAGCTAAGATTACTATATCGACG,-0.0198 log2 normalized fluorescence
11,CCGGCTGAATTACCGTATTAATAGCTAAGATTACTATATCGACG,0.041 log2 normalized fluorescence
12,CCGGCTGACACGTGTTATTAATAGCTAAGATTACTATATCGACG,0.722 log2 normalized fluorescence
13,CCGGCGGACACGTGGTATTAATAGCTAAGATTACTATATCGACG,0.99 log2 normalized fluorescence
14,CCGGCTGAACGTGTGTATTAATAGCTAAGATTACTATATCGACG,0.493 log2 normalized fluorescence
15,CCGGCTGAGGGAGAGTATTAATAGCTAAGATTACTATATCGACG,-0.0403 log2 normalized fluorescence
16,CCGGCTGACACGTGCCATTAATAGCTAAGATTACTATATCGACG,1 log2 normalized fluorescence
17,CCGGCTGAGGTCGCGTATTAATAGCTAAGATTACTATATCGACG,0.0221 log2 normalized fluorescence
18,CCGGCTGAGGTAATGTATTAATAGCTAAGATTACTATATCGACG,0.138 log2 normalized fluorescence
19,CCGGCTGAGAACACGTATTAATAGCTAAGATTACTATATCGACG,0.318 log2 normalized fluorescence
20,CCGGCGTGCACGTGGTATTAATAGCTAAGATTACTATATCGACG,0.856 log2 normalized fluorescence
21,CCGGCCGTCACGTGGTTTTAATAGCTAAGATTACTATATCGACG,0.74 log2 normalized fluorescence
22,CCGGCTGACACGAGATATTAATAGCTAAGATTACTATATCGACG,0.491 log2 normalized fluorescence
23,CCGGCTGAGTTGTGGTATTAATAGCTAAGATTACTATATCGACG,0.0821 log2 normalized fluorescence
24,CCGGCTTAAACGTGTTATTAATAGCTAAGATTACTATATCGACG,0.426 log2 normalized fluorescence
25,CCGGCTGAAACGTTGTATTAATAGCTAAGATTACTATATCGACG,0.435 log2 normalized fluorescence

row,Sequence,binding signal
1,CCGGCTGAAAGGGGGTATTAATAGCTAAGATTACTATATCGACG,0.83 log2 normalized fluorescence
2,CCGGCCCACACGTGGTGTTAATAGCTAAGATTACTATATCGACG,0.705 log2 normalized fluorescence
3,CCGGCTGACACGTGGTTTTAATAGCTAAGATTACTATATCGACG,0.795 log2 normalized fluorescence
4,CCGGCTGGCACCTGGCATTAATAGCTAAGATTACTATATCGACG,0.319 log2 normalized fluorescence
5,CCGGCTAACACGTGATATTAATAGCTAAGATTACTATATCGACG,0.646 log2 normalized fluorescence
6,CCGGCTGACCTTGAGTATTAATAGCTAAGATTACTATATCGACG,0.204 log2 normalized fluorescence
7,CCGGCTGACGTCAGGTATTAATAGCTAAGATTACTATATCGACG,0.293 log2 normalized fluorescence
8,CCGGCTGATCGGCGGTATTAATAGCTAAGATTACTATATCGACG,0.0519 log2 normalized fluorescence
9,CCGGCTTACACGTGGAATTAATAGCTAAGATTACTATATCGACG,0.667 log2 normalized fluorescence
10,CCGGCCGACACGTGTTATTAATAGCTAAGATTACTATATCGACG,0.999 log2 normalized fluorescence
11,CCGGCTGACGTCACGTATTAATAGCTAAGATTACTATATCGACG,0.246 log2 normalized fluorescence
12,CCGGCTGATGTATCGTATTAATAGCTAAGATTACTATATCGACG,0.124 log2 normalized fluorescence
13,CCGGCTGAAGACCTGTATTAATAGCTAAGATTACTATATCGACG,0.0334 log2 normalized fluorescence
14,CCGGCTGAGTGTTAGTATTAATAGCTAAGATTACTATATCGACG,0.177 log2 normalized fluorescence
15,CCGGCTGACACGTGCGATTAATAGCTAAGATTACTATATCGACG,0.786 log2 normalized fluorescence
16,CCGGCTGACACGCGAGATTAATAGCTAAGATTACTATATCGACG,0.438 log2 normalized fluorescence
17,CCGGCTGAAATAGTGTATTAATAGCTAAGATTACTATATCGACG,0.0457 log2 normalized fluorescence
18,CCGGCTGAGGTGACGTATTAATAGCTAAGATTACTATATCGACG,0.0346 log2 normalized fluorescence
19,CCGGCTGAAACCAAGTATTAATAGCTAAGATTACTATATCGACG,0.0737 log2 normalized fluorescence
20,CCGGCTGAGAGTACGTATTAATAGCTAAGATTACTATATCGACG,0.142 log2 normalized fluorescence
21,CCGGCTGAAACGTGGTCTTAATAGCTAAGATTACTATATCGACG,0.74 log2 normalized fluorescence
22,CCGGCTGACCCTTGATATTAATAGCTAAGATTACTATATCGACG,0.0562 log2 normalized fluorescence
23,CCGGCTGAGTACCTGTATTAATAGCTAAGATTACTATATCGACG,0.076 log2 normalized fluorescence
